This note sets out measurements from PubChem BioAssay (EPA / NIEHS).

For experiment [1], the system named is DIO2 (gene 1734). The experiment can be described thus: CCTE_GLTED_hDIO2: CCTE's human Deiodinase 2 (DIO2) Inhibition Assay, Great Lakes Toxicology and Ecology Division (GLTED) Lab (AID 2284050; active = hit-call score of the fitted dose curve at least 0.9, where 1 is the maximum). The method in brief: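 In this cell-free test, chemicals are exposed to human deiodinase type 2 for 3 hours. Released iodide is determined spectrophotometrically via the Sandell-Kolthoff method, and signal loss relative to DMSO is fitted.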

Experiment [2] has as its system DIO3 (gene 1735). The experiment can be described thus: CCTE_GLTED_hDIO3: CCTE's human Deiodinase 3 (DIO3) Inhibition Assay, Great Lakes Toxicology and Ecology Division (GLTED) Lab (AID 2284055; active = hit-call score of the fitted dose curve at least 0.9, where 1 is the maximum;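 note: potency is for inhibition seen as loss of released iodide signal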). The method in brief: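 Enzyme activity is tracked as iodide release from substrate by recombinant human DIO3 over 3 h with chemical present. A second Sandell-Kolthoff step converts iodide to an absorbance signal, fitted relative to DMSO.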

Experiment [3] is described as follows: CCTE_Shafer_MEA_acute_AB: CCTE's Alamar Blue Assay for Cytotoxicity in the Neural Acute Assay, Shafer Lab (AID 2284069; active = hit-call score of the fitted dose curve at least 0.9, where 1 is the maximum;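 note: active compounds lower the viability signal compared with DMSO wells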). The method in brief: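 Resazurin reduction (CellTiter Blue, 1:6 in fresh medium) read at ex 544/em 590 nm marks viability loss relative to DMSO. Cells: primary rat cortical neuron networks on microelectrode arrays, treated after baseline recording at 13 or 15 days in vitro.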

The nature of experiment [4]: CCTE_Shafer_MEA_acute_LDH: CCTE's Lactate Dehydrogenase Assay for Cytotoxicity in the Neural Acute Assay, Shafer Lab (AID 2284086; active = hit-call score of the fitted dose curve at least 0.9, where 1 is the maximum;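 note: active means LDH release rises above DMSO vehicle level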). The method in brief:
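Released lactate dehydrogenase, read at 490 nm, indicated cytotoxicity after acute 40-min compound treatment of rat cortical neuron networks grown on 48-well MEA plates.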

Experiment [5] in a line: CCTE_Shafer_MEA_dev_per_burst_interspike_interval: CCTE's Neural Network Formation Assay for Burst Interspike Interval, Shafer Lab (AID 2284044).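 For AC50: potency for a decrease of within-burst interspike interval below DMSO level.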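 Note: mean spike spacing inside bursts as AUC over recordings on days 5 7 9 12.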 The method in brief: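 Mean interspike interval within single-electrode bursts, averaged over bursting electrodes, from rat cortical cultures on MEA plates recorded on days 5, 7, 9 and 12. Continuous compound exposure from plating; trapezoidal AUC fitted downward relative to DMSO.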

A short description of experiment [6]: CCTE_Shafer_MEA_dev_burst_duration_mean: CCTE's Neural Network Formation Assay for Mean Burst Duration, Shafer Lab (AID 2284045).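 For AC50: curve fitted for loss meaning shorter burst duration than DMSO.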 The method in brief: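 Primary rat cortical neurons on 48-well 16-electrode MEA plates, exposed from day 0 with renewal at DIV 5 and 9; spontaneous activity recorded on days 5, 7, 9, 12. Well-mean burst duration across bursting electrodes, collapsed as trapezoidal AUC; DMSO baseline.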

Experiment [7] is described as follows: CCTE_Shafer_MEA_dev_interburst_interval_mean: CCTE's Neural Network Formation Assay for Mean Interburst Interval, Shafer Lab (AID 2284046).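 Note: well-mean interburst interval of bursting electrodes as AUC over four recording days; curve fitted for decrease in interburst interval relative to DMSO.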 The method in brief:
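Primary rat cortical neurons on PEI-coated 48-well MEA plates (laminin added with cells at plating) (16 electrodes/well), exposed from plating day 0 with renewal at DIV 5 and 9. Mean inter-burst interval averaged over bursting electrodes, AUC across days 5, 7, 9, 12; DMSO baseline.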

Experiment [8] can be described thus: CCTE_Shafer_MEA_dev_inter_network_spike_interval_mean: CCTE's Neural Network Formation Assay for Mean Inter-network Spike Interval, Shafer Lab (AID 2284047).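 For AC50: potency for a decrease in mean inter-network spike interval below DMSO.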 The method in brief:
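Mean time between consecutive network-spike peaks, recorded extracellularly (adaptive spike detection) on DIV 5, 7, 9 and 12, summarized as trapezoidal AUC. Rat cortical cultures on MEAs dosed continuously days 0–12, re-dosed at feeds; loss-of-signal fit relative to DMSO.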

The nature of experiment [9]: CCTE_Shafer_MEA_dev_network_spike_number: CCTE's Neural Network Formation Assay for Number of Network Spikes, Shafer Lab (AID 2284048).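 For AC50: fit as a loss of signal meaning fewer network spikes than DMSO.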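 Note: synchronized bursts across electrodes counted on days 5 7 9 12 and integrated as AUC.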 The method in brief: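 Primary rat cortical neurons on PEI/laminin 48-well MEA plates, dosed from plating day 0 for 12 days, renewed at DIV 5 and 9. Network spike counts recorded DIV 5, 7, 9, 12, collapsed as trapezoidal AUC; DMSO baseline.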

Experiment [10] in a line: CCTE_Shafer_MEA_dev_network_spike_peak: CCTE's Neural Network Formation Assay for Mean Number of Electrodes in Network Spike, Shafer Lab (AID 2284049).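 For AC50: fitted for loss of signal meaning fewer electrodes in network spikes than DMSO.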 The method in brief:
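Network-spike peak electrode count from recordings on days 5, 7, 9 and 12 was combined as trapezoidal area under the curve. Rat cortical cultures were treated continuously from plating, with compound renewed at each feed (DIV 5, 9); fits versus DMSO.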

Experiment [11] in a line: CCTE_Shafer_MEA_dev_spike_duration_mean: CCTE's Neural Network Formation Assay for Mean Spike Duration, Shafer Lab (AID 2284051).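 For AC50: potency for a decrease in mean network spike duration versus DMSO.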 The method in brief: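 Spontaneous activity was recorded on days 5, 7, 9 and 12 from rat cortical cultures grown on microelectrode arrays and dosed continuously from day 0, with media and compound renewed after the DIV 5 and 9 recordings. Network-spike duration was collapsed by area under the curve.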

Experiment [12] in a line: CCTE_Shafer_MEA_dev_network_spike_duration_std: CCTE's Neural Network Formation Assay for Standard Deviation of Network Spike Duration, Shafer Lab (AID 2284052).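 Note: hits are decreases in network spike duration SD versus DMSO vehicle.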 The method in brief: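 Network spike duration variability was collapsed across recordings on days 5, 7, 9 and 12 by trapezoidal area-under-curve and fitted downward against DMSO. Cultures were rat cortical neurons on PEI-coated MEA plates, dosed continuously from plating, refed with compound DIV 5/9.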

Experiment [13] is described as follows: CCTE_Shafer_MEA_dev_per_network_spike_spike_number_mean: CCTE's Neural Network Formation Assay for Mean Number of Spikes in a Network Spike, Shafer Lab (AID 2284053).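 For AC50: fitted as decrease in spikes per network spike relative to DMSO.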 The method in brief:
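Mean spike count within each network spike, taken in a 0.05 s window at its peak, was recorded on days 5, 7, 9 and 12 and integrated as trapezoidal area under the curve. Rat cortical cultures on MEA plates received continuous compound from day 0, refreshed at medium changes on DIV 5 and 9.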

The nature of experiment [14]: CCTE_Shafer_MEA_dev_per_network_spike_spike_percent: CCTE's Neural Network Formation Assay for Percent of Spikes in a Network Spike, Shafer Lab (AID 2284054). The method in brief: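 Rat primary cortical neurons were grown on 48-well MEA plates (16 electrodes/well), exposed from plating day 0 through day 12, with treatment renewed on DIV 5 and 9. Percent of spikes within 0.05 s network-spike peaks was measured, summarised as AUC across days 5, 7, 9, 12.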

Experiment [15] can be described thus: CCTE_Shafer_MEA_dev_LDH: CCTE's Lactate Dehydrogenase Assay for Cytotoxicity in the Neural Network Formation Assay, Shafer Lab (AID 2284068; active = hit-call score of the fitted dose curve at least 0.9, where 1 is the maximum;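 note: exposure for twelve days from plating with re-dosing on DIV 5 and 9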). The method in brief:
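Primary rat cortical neurons were cultured on PEI-coated MEA plates and exposed from plating through day 12, with compound renewed at medium changes on DIV 5 and 9. LDH activity was read spectrophotometrically; loss of signal versus DMSO indicates reduced viability.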

Experiment [16] in a line: CCTE_Shafer_MEA_dev_AB: CCTE's Alamar Blue Assay for Cytotoxicity in the Neural Network Formation Assay, Shafer Lab (AID 2284083; active = hit-call score of the fitted dose curve at least 0.9, where 1 is the maximum;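 note: resazurin reduction fluorescence as viability of cultured neurons; twelve days of exposure from plating with re-dosing on DIV 5 and 9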). The method in brief:
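Resazurin fluorescence, relative to DMSO, gauges viability after twelve days of exposure that began at plating of rat cortical neurons (1.5 x 10^5 cells/well, 48-well MEA); treatment renewed with full medium exchange on DIV 5 and 9.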

The nature of experiment [17]: CCTE_Shafer_MEA_dev_mutual_information_norm: CCTE's Neural Network Formation Assay for Mutual Information Normalization, Shafer Lab (AID 2284091).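 For AC50: mutual information between electrodes summarised as area under curve across four recording days; potency is for a decrease in mutual information relative to DMSO.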 The method in brief:
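Primary rat cortical neurons on PEI-coated 48-well MEA plates, 1.5 x 10^5 cells/well, exposed from day 0 through day 12 with re-dosing at DIV 5 and 9. Mutual information between electrodes recorded days 5, 7, 9, 12; trapezoidal AUC, loss-of-signal fit versus DMSO.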

Experiment [18] is described as follows: CCTE_Shafer_MEA_dev_correlation_coefficient_mean: CCTE's Neural Network Formation Assay for Mean Correlation Coefficient, Shafer Lab (AID 2284093).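 For AC50: well mean pairwise spike train correlation integrated as AUC over recording days 5 to 12; potency fitted for loss of correlation relative to DMSO vehicle wells.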 The method in brief:
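Primary rat cortical neurons on PEI-coated 48-well MEA plates (16 electrodes/well) were exposed from plating day 0 through DIV12, with compound renewed at DIV5 and 9. Pairwise spike correlations were averaged per well; trapezoidal AUC across DIV5, 7, 9, 12.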

The nature of experiment [19]: UKN5_HCS_SBAD2_cell_viability: Viability Assessment in the University of Konstanz (UKN) Leist Lab Neurite Outgrowth Assay in human iPSC-derived immature Dorsal Root Ganglia Neurons (UKN5) (AID 2284056). The method in brief:
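iPSC-derived immature peripheral neurons (SBAD2) seeded on Matrigel with CHIR99021, SU5402 and DAPT, dosed 1 h later for 24 h. Viability from Hoechst H-33342 and calcein-AM live staining, high-content imaging; bidirectional fit versus DMSO.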

The nature of experiment [20]: UKN5_HCS_SBAD2_neurite_outgrowth: University of Konstanz (UKN) Leist Lab Neurite Outgrowth Assay in human iPSC-derived immature Dorsal Root Ganglia Neurons (UKN5) (AID 2284070). To be noted: actives raise or lower the signal. The method in brief:
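SBAD2 neurons, 24 h compound treatment, calcein-AM neurite area via HCS imaging; DMSO baseline, gain or loss of signal.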

Values joined by “and” are separate entries in the source; they are usually repeats but may differ in a detail not shown here. Identical values can stand only once. Inconclusive results are not listed. Active and inactive are the calls of the source. Rule for the calls, unless noted: active = hit-call score of the fitted dose curve at least 0.9, where 1 is the maximum; inactive = score below 0.9.

Regarding `CCCCCCCCn1sccc1=O`, the AC50 is 8470 nM (active) in experiment [1] and 17500 nM (active) in [2]. For the same compound, the compound was classed as inactive in [3] and in experiment [4].

For the compound `Clc1ccc(C(c2ccc(Cl)cc2)C(Cl)Cl)cc1`, the AC50 in experiment [5] was 8240 nM (active); in experiment [7], 8610 nM (active); in experiment [9], 1980 nM (active); in experiment [10], 4030 nM (active); in [11], 3390 nM (active); in experiment [12], 3210 nM (active). Moreover, the AC50 in [13] was 4950 nM (active); in experiment [14] it was 3970 nM (active); in [15], 5960 nM (active); in [16], 5140 nM (active); in experiment [17], 2010 nM (active); in experiment [18] it was 3890 nM (active). Besides, the result in [6], in experiment [8], in experiment [3] and in experiment [4] was inactive.

In the case of `Oc1ccc2ccc3cccc4ccc1c2c34`, the figures for the AC50 in experiment [1] and in experiment [2] were 100000 nM (active) and 61400 nM (active), respectively.

Take `O=[N+]([O-])c1ccc(Oc2ccc(Cl)cc2Cl)cc1`: the outcome in experiment [3] was inactive.

Take `CCC[CH2][Sn]([Cl])([CH2]CCC)[CH2]CCC`: the AC50 was 39.2 nM (active) in experiment [5]; 30.2 nM (active) in experiment [6]; 76.2 nM (active) in experiment [7]; 76.9 nM (active) in experiment [8]; 56.5 nM (active) in experiment [9]; 75.4 nM (active) in experiment [10]. In addition, the AC50 in [11] is 30.3 nM (active); in [12] it was 13.8 nM (active); in experiment [13] it was 63.2 nM (active); in [14], 77.7 nM (active); in experiment [19], 306 nM (active); in [15], 84.3 nM (active). The AC50 in [3] is 1.92 µM (active) and 3.06 µM (active); in [20], 109 nM (active); in [16], 81.4 nM (active); in experiment [4] it was 29.7 µM (active) and 15 µM (active); in experiment [17], 23.1 nM (active); in experiment [18] it was 77.2 nM (active).

On to `CC(C)(O)c1cnn2c(-c3ccc(F)c(-c4c(F)cccc4C#N)c3)cnc2n1`, for which the compound was called inactive in experiment [5], in experiment [6], in [7], in [8], in [9] and in experiment [12]. Further, the compound was classed as inactive in experiment [13], in experiment [3], in experiment [16], in experiment [4] and in [18]. The AC50 in experiment [10] is 1980 nM (active); in experiment [11], 1980 nM (active); in [14] it was 10000 nM (active); in experiment [17], 191 nM (active).

As to `O=P(OCCCl)(OCCCl)OCCCl`, the outcome in experiment [5], in experiment [6], in [7], in experiment [8], in experiment [9] and in [10] was inactive. The compound was classed as inactive in [11], in experiment [12], in [13], in experiment [14], in [3] and in experiment [16]. Besides, the compound was called inactive in experiment [4], in experiment [17] and in [18].

Take `[Cl-].[Cl-].[Hg+2]`: the AC50 in [5] was 869 nM (active); in experiment [6] it was 881 nM (active); in experiment [7] it was 318 nM (active); in experiment [9], 444 nM (active); in [10] it was 641 nM (active); in experiment [11] it was 640 nM (active). The AC50 was 382 nM (active) in [12]; 894 nM (active) in experiment [13]; 423 nM (active) in [14]; 929 nM (active) in experiment [15]; 32.6 µM (active) in experiment [3]; 559 nM (active) in experiment [16]. The concentration at half-maximal activity (AC50) in [4] is 30.6 µM (active); in experiment [18] it was 660 nM (active). Also, the result in experiment [8] and in [17] was inactive.

Turning to `N#CC(Br)Br`, the compound was classed as inactive in experiment [3] and in experiment [4].
